The record followed here is the supplement of paper PMC10981050.

Structures are written as SMILES. Where “and” joins values, the source holds several entries; their conditions need not be identical. Equal entries are not always repeated.

For orientation: cell viability means a read-out of living cells in per cent, often relative to untreated cells.

Holding throughout (assay): cell viability relative to vehicle control; higher = less cytotoxic
Holding throughout (details): 10 µM

The subject of one assay is K562. In a few lines:
(§1)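 Mutant clones made by CRISPR editing and their isogenic wild-type counterparts, from four leukaemia lines, were exposed to a single 10 µM dose of each library compound for 48 h. The supernatant was then removed and CellTiter-Glo luminescence was read. Viability was reported as percent of the on-plate vehicle control.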

For a further assay, the system named is MARIMO. The procedure, abridged:
as §1

The subject of the next assay is MOLM14. In a few lines:
as §1

For a further assay, the system named is OCI-AML2. In a few lines: as §1

Consider `N[C@H]1CC[C@H](N[C@@H]2C[C@H]2c2ccccc2)CC1`, for which the cell viability with K562 (SRSF2 genotype: SRSF2 P95H/wt) is 96% and 97.8%; in the assay with K562 (SRSF2 genotype: SRSF2 wt/wt), 93.3%; in the assay with MARIMO (SRSF2 genotype: SRSF2 P95H/wt), 89.7%; in the assay with MARIMO (SRSF2 genotype: SRSF2 wt/wt) it was 88.5%; with MOLM14 (SRSF2 genotype: SRSF2 P95H/wt) it was 87.5%; in the assay on MOLM14 (SRSF2 genotype: SRSF2 wt/wt), 86.2%. Besides, the cell viability in the assay on OCI-AML2 (SRSF2 genotype: P95H/wt) stood at 71.3%; in the assay on OCI-AML2 (SRSF2 genotype: wt/wt) it was 84.6%.

Regarding `CCC(=O)NS(=O)(=O)c1ccc(-c2c(-c3ccccc3)noc2C)cc1` [Parecoxib Sodium], the cell viability was 102% and 91.9% with K562 (SRSF2 genotype: SRSF2 P95H/wt); 100% with K562 (SRSF2 genotype: SRSF2 wt/wt); 101% with MARIMO (SRSF2 genotype: SRSF2 P95H/wt); 104% with MARIMO (SRSF2 genotype: SRSF2 wt/wt); 93.4% with MOLM14 (SRSF2 genotype: SRSF2 P95H/wt); 104% with MOLM14 (SRSF2 genotype: SRSF2 wt/wt). For the same molecule, the cell viability in the assay with OCI-AML2 (SRSF2 genotype: P95H/wt) was 92.3%; in the assay on OCI-AML2 (SRSF2 genotype: wt/wt), 97.3%.

As for `O=C(O)c1ccc(-n2nc(-c3ccccc3O)nc2-c2ccccc2O)cc1` [Deferasirox (Exjade)], the cell viability in the assay on K562 (SRSF2 genotype: SRSF2 P95H/wt) is 93.5% and 95.5%; in the assay on K562 (SRSF2 genotype: SRSF2 wt/wt), 76.4%; in the assay on MARIMO (SRSF2 genotype: SRSF2 P95H/wt), 60.3%; in the assay on MARIMO (SRSF2 genotype: SRSF2 wt/wt), 74%; with MOLM14 (SRSF2 genotype: SRSF2 P95H/wt) it was 83.5%; in the assay on MOLM14 (SRSF2 genotype: SRSF2 wt/wt) it was 60%. Moreover, the cell viability in the assay with OCI-AML2 (SRSF2 genotype: P95H/wt) was 58.3%; in the assay with OCI-AML2 (SRSF2 genotype: wt/wt), 67.8%.

With `CCn1nc(C2CCN(C(=O)CCO)CC2)nc1-c1cnc(N)c(-c2nnc(C(C)(C)C)o2)n1`, the cell viability was 97.5% and 109% in the assay with K562 (SRSF2 genotype: SRSF2 P95H/wt); 104% in the assay with K562 (SRSF2 genotype: SRSF2 wt/wt); 57.5% with MARIMO (SRSF2 genotype: SRSF2 P95H/wt); 50.7% in the assay with MARIMO (SRSF2 genotype: SRSF2 wt/wt); 38.2% in the assay on MOLM14 (SRSF2 genotype: SRSF2 P95H/wt); 50.8% with MOLM14 (SRSF2 genotype: SRSF2 wt/wt). In addition, the cell viability was determined as 21.3% in the assay with OCI-AML2 (SRSF2 genotype: P95H/wt) and 34.6% with OCI-AML2 (SRSF2 genotype: wt/wt).

In the case of `C=CS(=O)(=O)NC1CCN(C(=O)CNc2cc(I)c(Cl)cc2OC)CC1` [K-Ras(G12C) inhibitor 9], the cell viability was 22.4% and 31% in the assay on K562 (SRSF2 genotype: SRSF2 P95H/wt); 82.8% in the assay with K562 (SRSF2 genotype: SRSF2 wt/wt); 36.4% in the assay on MARIMO (SRSF2 genotype: SRSF2 P95H/wt); 81.1% with MARIMO (SRSF2 genotype: SRSF2 wt/wt); 60.6% in the assay on MOLM14 (SRSF2 genotype: SRSF2 P95H/wt); 84.1% in the assay on MOLM14 (SRSF2 genotype: SRSF2 wt/wt). In addition, the cell viability in the assay with OCI-AML2 (SRSF2 genotype: P95H/wt) was 22.1%; with OCI-AML2 (SRSF2 genotype: wt/wt) it was 30%.

With `CC(C)(C)OC(=O)N[C@H]1CCCCC/C=C\[C@@H]2C[C@@]2(C(=O)NS(=O)(=O)C2CC2)NC(=O)[C@@H]2C[C@@H](OC(=O)N3Cc4cccc(F)c4C3)CN2C1=O` [Danoprevir (ITMN-191)], the cell viability is 97.7% and 108% with K562 (SRSF2 genotype: SRSF2 P95H/wt); 98.9% with K562 (SRSF2 genotype: SRSF2 wt/wt); 106% in the assay on MARIMO (SRSF2 genotype: SRSF2 P95H/wt); 106% with MARIMO (SRSF2 genotype: SRSF2 wt/wt); 96.8% with MOLM14 (SRSF2 genotype: SRSF2 P95H/wt); 101% in the assay with MOLM14 (SRSF2 genotype: SRSF2 wt/wt). For the same molecule, the results for the cell viability in the assay with OCI-AML2 (SRSF2 genotype: P95H/wt) and with OCI-AML2 (SRSF2 genotype: wt/wt) were 123% and 108%, respectively.

With `CCC1(c2c[nH]cn2)Cc2ccccc2C1` [Atipamezole], the cell viability is 82.9% and 78.3% in the assay on K562 (SRSF2 genotype: SRSF2 P95H/wt); 81.6% in the assay on K562 (SRSF2 genotype: SRSF2 wt/wt); 83.2% with MARIMO (SRSF2 genotype: SRSF2 P95H/wt); 85.9% in the assay with MARIMO (SRSF2 genotype: SRSF2 wt/wt); 78.9% with MOLM14 (SRSF2 genotype: SRSF2 P95H/wt); 88.9% with MOLM14 (SRSF2 genotype: SRSF2 wt/wt). The cell viability with OCI-AML2 (SRSF2 genotype: P95H/wt) amounted to 90%; in the assay with OCI-AML2 (SRSF2 genotype: wt/wt), 89.7%.

Take `O=C(O)c1ccc(N2C(=O)C(=Cc3ccc(-c4ccc([N+](=O)[O-])cc4)o3)C=C2c2ccccc2)cc1`: the cell viability in the assay on K562 (SRSF2 genotype: SRSF2 P95H/wt) is 86.8% and 85.4%; in the assay with K562 (SRSF2 genotype: SRSF2 wt/wt), 84.5%; in the assay with MARIMO (SRSF2 genotype: SRSF2 P95H/wt), 104%; in the assay on MARIMO (SRSF2 genotype: SRSF2 wt/wt), 108%; in the assay with MOLM14 (SRSF2 genotype: SRSF2 P95H/wt), 82.2%; in the assay with MOLM14 (SRSF2 genotype: SRSF2 wt/wt), 94%. The cell viability worked out at 97.9% in the assay with OCI-AML2 (SRSF2 genotype: P95H/wt) and 98.2% in the assay on OCI-AML2 (SRSF2 genotype: wt/wt).
